Compound activity: PubChem BioAssay, several laboratories
Only some compounds are listed: those with a hit (about 2.2% of all), similar ones and a draw of the others.
TLR4 MyD88 comp = inhibitors of TLR4-MyD88 association in cells, primary screen, cell-based, HeLa CL3-4, BLA complementation, FRET ratio. 0.18% of 200,000 active. HeLa CL3-4 TLR4/MyD88 BLA complementation. inhibition, % at 8.4 µM. Toll-like receptor 4 (Homo sapiens) + Myeloid differentiation primary response protein …. AID 861, 2007; in the data active = inhibition above about 25%
ANO1 activ = TMEM16A chloride channel activators or potentiators, primary screen, cell-based, HTS. Anoctamin-1 (Mus musculus), Q8BHY3. HEK293 TMEM16A/YFP-H148Q/I152L, iodide quench fluorescence; stronger effect = lower value. B-score at 10 µM. 0.3% of 340,000 active;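 active = fluorescence-ratio B-score plate-corrected deviation score at least 3 library SD below zero, with starting fluorescence score within 5 deviations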;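 also: channel opened by trigger with iodide after compound preincubation; score built on the fluorescence ratio of max minus min over baseline; more negative score means more quench and so TMEM16A activation or potentiation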
Target sequence (Q8BHY3 whole entry, looked up): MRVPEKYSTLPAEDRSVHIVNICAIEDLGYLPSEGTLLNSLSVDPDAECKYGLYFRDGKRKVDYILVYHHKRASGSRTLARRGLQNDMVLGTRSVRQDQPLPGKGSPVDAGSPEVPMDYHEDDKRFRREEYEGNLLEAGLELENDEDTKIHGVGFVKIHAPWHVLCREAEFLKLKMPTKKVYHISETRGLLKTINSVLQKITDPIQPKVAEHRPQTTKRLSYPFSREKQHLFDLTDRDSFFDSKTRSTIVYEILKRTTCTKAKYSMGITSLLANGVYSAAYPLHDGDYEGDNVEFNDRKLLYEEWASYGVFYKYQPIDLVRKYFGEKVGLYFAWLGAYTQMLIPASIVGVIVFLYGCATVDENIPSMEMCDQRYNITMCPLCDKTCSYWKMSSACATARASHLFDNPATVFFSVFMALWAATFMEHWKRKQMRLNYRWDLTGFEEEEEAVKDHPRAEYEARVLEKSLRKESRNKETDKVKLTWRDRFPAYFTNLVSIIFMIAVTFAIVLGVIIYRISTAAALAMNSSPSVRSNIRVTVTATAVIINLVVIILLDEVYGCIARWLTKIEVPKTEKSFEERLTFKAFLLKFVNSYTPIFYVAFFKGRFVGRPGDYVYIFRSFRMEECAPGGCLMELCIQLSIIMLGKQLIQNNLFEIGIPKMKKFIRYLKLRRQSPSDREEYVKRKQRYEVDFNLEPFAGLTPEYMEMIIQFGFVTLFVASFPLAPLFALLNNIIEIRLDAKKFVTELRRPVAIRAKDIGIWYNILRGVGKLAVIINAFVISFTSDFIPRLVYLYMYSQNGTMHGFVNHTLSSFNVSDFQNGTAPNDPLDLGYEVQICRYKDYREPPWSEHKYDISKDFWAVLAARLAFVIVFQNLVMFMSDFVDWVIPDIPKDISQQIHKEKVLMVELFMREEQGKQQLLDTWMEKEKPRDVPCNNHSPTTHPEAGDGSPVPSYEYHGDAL
NOD2-RIPK2 inh = NOD2-RIPK2 binding disruptors in cells, primary screen, fluorescence, CHO cells, BLA complementation; CCF4 ratio; inhibition, % at 4.98 µM; 0.38% of 360,000 active; in the data active = inhibition above about 21%
TMEM16A inh = TMEM16A chloride channel inhibitors, primary screen, cell-based, HTS; Anoctamin-1 (Mus musculus), Q8BHY3; HEK293 TMEM16A/YFP iodide influx fluorescence, ionomycin; normalized B-score (activity score, 25-100; higher = stronger inhibition) at 10 µM; 1.2% of 310,000 active;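 active = ratio plate-corrected score three or more library SD toward inhibition, starting fluorescence score within five deviations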;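 also: score derived from kinetic fluorescence span divided by baseline fluorescence per well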
TLR9-MyD88 block = inhibitors of TLR9-MyD88 association in cells, primary screen, cell-based, CHO, BLA complementation, fluorescence. Toll-like receptor 9 (Homo sapiens) + Myeloid differentiation primary response protein …. CCF4 FRET ratio. inhibition, % at 4.98 µM. 0.21% of 340,000 active. AID 504734, 2011;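 active = inhibition above the mean over all tested compounds plus 3 SD, cut at about 21% in these data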
GRK2 inh = compounds blocking aptamer binding on GRK2 – biochemical, human GRK2, bead flow cytometry, HTS, primary screen; inhibition of aptamer binding, % at 10 µM; AID 488847, 2010; 0.59% of 330,000 active; FAM-aptamer displacement from GRK2; Beta-adrenergic receptor kinase 1 (Homo sapiens), P25098;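 active = inhibition of aptamer binding above 40%, roughly 3 SD of noise, on plates passing a quality check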;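 also: median bead fluorescence of bound FAM aptamer so fluorescent compounds give negative values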
GRK2 CP1 = GRK2 aptamer-displacing inhibitors, retest, confirmation, biochemical, cherry pick 1, bead flow cytometry; shares compounds with GRK2 inh; bead-bound GRK2, FAM-aptamer displacement; aptamer displacement, % at 10 µM; 4% of 2,000 active; AID 504451, 2011;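 active = aptamer displacement above 40%, near three times the noise of non-fluorescent compounds, on plates passing quality checks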;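 also: negative values mostly reflect intrinsic compound fluorescence rather than true enhancement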
FAM quench CP1 = quenches fluorescent RNA aptamer, GRK2 hit artifact | shares compounds with GRK2 inh | Carboxyfluorescein RNA aptamer on beads, flow cytometry quenching; stronger effect = lower value | fluorescence response (% of DMSO), % at 10 µM | 2,000 tested, under 10 active;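 active = compounds that quench the bead-bound fluorescent RNA probe, cutting fluorescence to under half of the solvent control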;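 also: counterscreen run without GRK2 so only probe quenching by compound is measured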
GRK2 confirm 2 = GRK2 aptamer-displacing inhibitors, hit retest, confirmation, biochemical, cherry pick 2, bead flow cytometry; shares compounds with GRK2 inh; bead-bound GRK2, FAM-aptamer displacement; inhibition of aptamer binding, % at 10 µM; 360 tested, under 10 active; AID 504782, 2011;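 active = inhibition of aptamer binding above 40%, about triple the noise seen with nonglowing compounds, on plates passing quality control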;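 also: negative values mostly come from compounds that fluoresce themselves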
FAM quench CP2 = quenches fluorescent RNA aptamer, GRK2 hit artifact; shares compounds with GRK2 inh; carboxyfluorescein RNA aptamer beads, flow cytometry quenching; stronger effect = lower value; fluorescence response vs DMSO, % at 10 µM; 360 tested, under 10 active; AID 588494;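 active = response vs DMSO under 50%, meaning signal dropped by over half, treated as fluorescence quencher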;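 also: labelled aptamer on streptavidin beads without GRK2 as a quench counter-screen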
Each line names hits and unclear results; the compound was inactive in the other large screens (follow-up assays come after a bar, where shown).

COc1cccc(CN(C(=O)c2ccc([N+](=O)[O-])cc2)C2CCS(=O)(=O)C2)c1 (centres undefined)	none (no result: TLR4 MyD88 comp)
COC(=O)C(Cc1ccccc1)NC(=O)CC(C)CC(=O)Nc1ccc(C)cc1 (centres undefined)	GRK2 inh 46.0 (no result: TLR4 MyD88 comp) | GRK2 CP1 inactive | FAM quench CP1 inactive
COc1ccc(C(=O)N2CCC(n3nccc3NC(=O)C3CC3)CC2)cc1F	none (no result: TLR4 MyD88 comp)
CNC(=O)c1c(Cl)cnn1-c1ccccc1	none (no result: TLR9-MyD88 block)
COc1ccc(C2=Nc3ccccc3N(C(=O)c3ccc(C(F)(F)F)cc3)C2C(=O)NCc2ccccc2)cc1 (centres undefined)	none (no result: TLR4 MyD88 comp, ANO1 activ, TMEM16A inh, TLR9-MyD88 block, GRK2 inh)
CC(Sc1ncccn1)C(=O)NC1CCCC1 (centres undefined)	none (no result: TLR4 MyD88 comp, TMEM16A inh)
Cc1nc([N+](=O)[O-])cn1CC(=O)Nc1ccc(F)c(Cl)c1	GRK2 inh 51.0 (no result: TLR4 MyD88 comp) | GRK2 CP1 inactive | FAM quench CP1 inactive
COc1ccccc1CN(C)C(=O)C1COc2ccccc2O1 (centres undefined)	none | GRK2 CP1 inactive | FAM quench CP1 inactive
COc1ccc(C)cc1NC(=O)C(NC(=O)c1cc(OC)c(OC)c(OC)c1)C(C)C (centres undefined)	none
CSc1ccccc1C(=O)NCCCn1ccnc1	GRK2 inh 100.0 (no result: TLR4 MyD88 comp) | GRK2 CP1 inactive | FAM quench CP1 inactive
O=C(NNC(=O)c1ccccc1-n1cccc1)c1cncc(Br)c1	none (no result: TLR4 MyD88 comp, TMEM16A inh)
CCN(C(=O)CN1C(=O)c2ccc([N+](=O)[O-])cc2C1=O)C1CCCCC1	GRK2 inh 69.0 (no result: TLR4 MyD88 comp) | GRK2 confirm 2 inactive | FAM quench CP2 35.0
Cc1ccccc1CSCCNC(=S)Nc1ccccc1	none
O=C1C(Cl)=C(NCC2CCCO2)C(=O)N1c1cccc(Cl)c1Cl (centres undefined)	none
CC1Cc2nc(SCC(=O)N3CCCC3)n(C)c(=O)c2S1 (centres undefined)	GRK2 inh 100 | GRK2 CP1 inactive | FAM quench CP1 inactive
CCO[C@@H]1OC(C(=O)NCc2ccccc2)=C[C@H](c2ccc(C(F)(F)F)cc2)[C@H]1CCCO	none (no result: GRK2 inh)
CCC(=O)Nc1cccc(-c2cc3ccccc3oc2=O)c1	GRK2 inh 96.0 | GRK2 CP1 inactive | FAM quench CP1 inactive
CC(=O)Nc1ccc(S(=O)(=O)NNC(=O)c2cccc(Cl)c2)cc1	GRK2 inh 92 | GRK2 CP1 inactive | FAM quench CP1 inactive
O=C(COc1ccccc1)Nc1nc(-c2cccs2)cs1	none
COc1cccc(Cn2c(=S)[nH]c3ccc(N4CCOCC4)cc3c2=O)c1	GRK2 inh 43.0 | GRK2 CP1 inactive | FAM quench CP1 inactive
Cc1ccc(S(=O)(=O)NCCC(=O)Nc2nnc(C)s2)cc1	GRK2 inh 100 | GRK2 CP1 inactive | FAM quench CP1 inactive
COc1ccccc1NC(=O)CCC(=O)OCc1ccc(Cl)cc1	GRK2 inh 97 | GRK2 CP1 inactive | FAM quench CP1 inactive
CCC(C)c1ccc(NC(=S)N2CCN(C(=O)C3CCCO3)CC2)cc1 (centres undefined)	GRK2 inh 74 (no result: TLR4 MyD88 comp) | GRK2 confirm 2 inactive | FAM quench CP2 inactive
O=C(NCC1CCCO1)C1CCCN1C(=O)Nc1ccc(Cl)c(Cl)c1 (centres undefined)	GRK2 inh 53.0 | GRK2 CP1 inactive | FAM quench CP1 inactive
COCCCNC(=O)N1c2ccccc2Sc2ccccc21	none (no result: TLR4 MyD88 comp)
O=C(O)c1ccc(-n2cccc2/C=N\NC(=O)c2cc3cc(Br)ccc3o2)cc1	GRK2 inh 58.0 (no result: TLR4 MyD88 comp) | GRK2 CP1 inactive | FAM quench CP1 inactive
Cc1c(C(=O)N/N=C/C(C)C)[nH]c2c([N+](=O)[O-])cccc12	none
COc1ccc(C2=NO[C@@H]3C(=O)N(c4ccc(C)cc4C)C(=O)[C@H]23)cc1OC	none | GRK2 confirm 2 inactive | FAM quench CP2 inactive
CCS(=O)(=O)N1CCCC(C(=O)c2ccc(OC)cc2C)C1 (centres undefined)	none
CC(CNC(=O)c1ccc2c(c1)OCO2)c1ccc([N+](=O)[O-])cc1 (centres undefined)	GRK2 inh 67 | GRK2 CP1 inactive | FAM quench CP1 inactive
COc1ccc(NC(=O)COC(=O)Cn2cnc3ccccc32)cc1	none (no result: TLR4 MyD88 comp, TMEM16A inh)
O=C(Cn1nnc(-c2ccccc2)n1)NCC(=O)Nc1ccc(F)c(F)c1F	none (no result: TLR4 MyD88 comp, TMEM16A inh) | GRK2 CP1 inactive | FAM quench CP1 inactive
O=C(O)c1cccc(-n2cccc2/C=C2/SC(=O)N(CC(=O)N3CCCC3)C2=O)c1	none (no result: TLR4 MyD88 comp)
COc1ccc(C2C=C(c3ccc(Br)cc3)Nc3nc(N4C(=O)CCC4=O)nn32)cc1 (centres undefined)	none
CC(C)Cc1nnc(NC(=O)CCS(=O)(=O)c2ccc(Cl)cc2)s1	none (no result: TLR4 MyD88 comp) | GRK2 CP1 inactive | FAM quench CP1 inactive
Cc1ccc(OCCNC(=O)CNC(=O)c2ccc(C)cc2)cc1	none (no result: TLR4 MyD88 comp)
CCCN(C(=O)c1cn(C)c(=O)c2ccccc12)c1ccccc1C	none (no result: TLR4 MyD88 comp) | GRK2 CP1 inactive | FAM quench CP1 inactive
C/C=C1\NC(=O)[C@H](C)NC(=O)[C@@H](NC(=O)[C@@H](Cc2ccc(O)cc2)NC(=O)[C@@H](NC(=O)/C(C)=C/C)C(C)C)[C@@H](C)OC(=O)[C@H](CCCCc2ccc(O)cc2)NC(=O)[C@@H](CCC(=O)O)NC1=O	none (no result: TLR4 MyD88 comp, ANO1 activ, TMEM16A inh)
CCC(C)(C)NC(=O)CN(Cc1cccs1)C(=O)C(=O)Nc1ccc2c(c1)OCCO2	GRK2 inh 74.0 | GRK2 CP1 inactive | FAM quench CP1 inactive
COc1ccc(-c2noc(CN(C(=O)c3ccc4c(c3)OCO4)C(C)C)n2)cc1	none (no result: TLR4 MyD88 comp)
NNC(=O)c1ccccc1-n1cccc1	none | GRK2 confirm 2 inactive | FAM quench CP2 inactive
COC(=O)CNC(=O)COC(=O)c1ccc(Cl)nc1	none
